In PubChem BioAssay AID686940 (The Scripps Research Institute Molecular Screening Center, 2013) one finds inhibition data, which are given here for 81 compounds.

Screen size: about 370,000 compounds; about 2,600 (0.7%) were called active.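 Rule for the calls: active = inhibition above a per-plate cutoff, mean inhibition of test wells between control levels plus 3 SD (cut at about 38% in these data); inactive = the rest.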 Shown is part of a subset that was picked to be rich in actives.

In the assay the target is COUP transcription factor 2 (Homo sapiens) (UniProt P24468). As to the kind of experiment: NR2F2 transcriptional activity inhibitors, primary screen, cell-based, luciferase reporter, HEK293T, luminescence (AID 686940).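 Note: cells cotransfected with COUP-TFII expression vector driving the NGFI-A reporter; 0% = median of COUP-TF2 test wells and 100% = reporter-only cells.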 As to conditions: HEK293T NGFI-A luciferase reporter, at 8.6 µM, active compounds read high. (In a reporter assay the amount or activity of a reporter protein is the signal.)
Chain of COUP transcription factor 2 (Homo sapiens) (P24468 whole entry, looked up): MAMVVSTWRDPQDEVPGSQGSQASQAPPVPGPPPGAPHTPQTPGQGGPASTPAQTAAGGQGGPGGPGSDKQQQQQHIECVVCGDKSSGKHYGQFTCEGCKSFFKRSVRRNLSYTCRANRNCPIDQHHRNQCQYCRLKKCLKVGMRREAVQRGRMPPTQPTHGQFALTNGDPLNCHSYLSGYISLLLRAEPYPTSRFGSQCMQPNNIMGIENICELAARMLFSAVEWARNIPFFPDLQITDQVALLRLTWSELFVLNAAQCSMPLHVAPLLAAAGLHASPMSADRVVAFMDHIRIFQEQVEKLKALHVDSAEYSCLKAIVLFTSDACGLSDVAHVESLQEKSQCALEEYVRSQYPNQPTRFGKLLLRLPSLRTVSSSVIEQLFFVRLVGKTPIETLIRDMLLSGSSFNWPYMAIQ
The term inhibition denotes the change of the read-out against control, counted positive when it falls. Turning to `N[C@@H](Cc1ccccc1)C(=O)N1CCC[C@@H]1C(=O)N1CCC2CCN(S(=O)(=O)c3ccccc3)CC21` (stereo partly specified), the inhibition was 2.4% (inactive).
As for `O=C(NCc1ccc(Cl)cc1)C1CCN(S(=O)(=O)c2cccs2)CC1`, the inhibition was 5.16% (inactive).
As for `Cc1ccccc1CS(=O)(=O)Cc1ccc(C(=O)Nc2ccc(Cl)cc2)o1`, the inhibition is 60.1% (active).
The result for `CCC(NC(=O)C1C2C=CC3(CN(Cc4ccccc4)C(=O)C13)O2)c1ccccc1` (stereo unspecified) reads 8.47% (inactive); that for `Cc1sc2nc(SCC(=O)c3ccc(O)c(O)c3)n(Cc3ccco3)c(=O)c2c1C`, 7.6% (inactive).
The result for `CCCCC(=O)N[C@@H]1CC[C@@]23CCCN2C(=O)CCC[C@H]3[C@H]1C` reads -2.57% (inactive); that for `Cc1cccc(NC(=O)C[C@H]2CC[C@H]3[C@@H](COc4ccc(NC(=O)Nc5ccccc5)cc4C(=O)N3C)O2)c1`, -4.77% (inactive); that for `COc1ccc(Cn2cc(COC(=O)N(C)Cc3ccccc3)nn2)cc1`, 3.65% (inactive).
The result for `CCOC(=O)C1(CCOc2ccccc2)CCN(Cc2cc(OC)cc(OC)c2)CC1` reads 43.4% (active).
Turning to `COC[C@@H]1CCCN1c1ccc2c(c1)O[C@H](C)CCN(C1CC1)S2(=O)=O`, the inhibition was -10.8% (inactive).
The result for `CCN(CC)S(=O)(=O)c1ccc(N(C)Cc2cccc(OC)c2OC)nc1` reads 1.36% (inactive); that for `COc1ccc(Cn2cc(CN3[C@@H](CC(C)C)COc4cc(Br)ccc4S3(=O)=O)nn2)cc1`, 0.76% (inactive).
The result for `COc1cc(CC(=O)Nc2nc(-c3ccc(F)c(F)c3)cs2)cc(OC)c1OC` reads 64.1% (active).
`CC(=O)C1(C(=O)Nc2nccs2)CC(c2ccccc2C(F)(F)F)=NO1` (stereo unspecified): the inhibition is -12.3% (inactive).
`Cn1c(CN2CCOCC2)nc2cc(NC(=O)c3ccc(Cl)cc3)ccc21`: the inhibition was 49.9% (active).
Consider `CCC(CO)Nc1cccc2c1S(=O)(=O)N(Cc1cn(Cc3ccccc3C(F)(F)F)nn1)Cc1ccccc1O2` (stereo unspecified), for which the inhibition is -2% (inactive).
Under `CN(C)S(=O)(=O)c1ccc(C(=O)NCC(C)(C)N2CCOCC2)cc1` stands 15.8% (inactive); under `CCC(=O)Nc1ccc(C(=O)CSc2nnc(CNc3ccc(Cl)cc3)o2)cc1OC`, 42.1% (active).
For the compound `CCCNC(=O)c1ccccc1NC(=O)CSCc1ccc(OC)cc1`, the inhibition was 10.2% (inactive).
The result for `C=CCN1C(=O)[C@@H](CC(=O)NCCCOCCCC)[C@]2(C(=O)OCC)CCCCC/C=C/12` reads -5.26% (inactive).
For `COc1cccc(CNc2nc3cc(-c4csc5ccccc45)sc3c(=O)n2C)c1`, the inhibition was 5.09% (inactive).
Under `O=C(Nc1nc(-c2ccc3c(c2)OCO3)cs1)c1ccncc1` stands 52.5% (active); under `O=C(c1cccc(C(F)(F)F)c1)N1CC[C@H]2[C@H](CCCN2Cc2cc(F)cc(F)c2)C1`, 2.53% (inactive); under `C[C@@H]1COc2cccc(N3CCCC3)c2S(=O)(=O)N1C`, -14.7% (inactive).
With `COC(=O)[C@H](C(C)C)N1CCc2nnn(Cc3ccc(C)cc3)c2-c2ccccc2S1(=O)=O`, the inhibition is 7% (inactive).
The result for `COC(=O)[C@]12C[C@H](CC(=O)NCC34CC5CC(CC(C5)C3)C4)C(=O)N(Cc3ccc(Cl)cc3Cl)C1=C[C@H](COCc1ccccc1)O[C@@H]2C` reads -8.65% (inactive); that for `Cc1ccc(-c2nc(CSCC(=O)NC3CCN(Cc4ccccc4)CC3)c(C)o2)cc1`, 44.1% (active); that for `Cc1ccc(-n2c(COc3ccccc3)nnc2SCC(=O)Nc2ccc3c(c2)OCCO3)cc1`, 9.88% (inactive).
Regarding `C=CCN1C(C(=O)OC)CN(Cc2cn(Cc3ccccc3)nn2)CCS1(=O)=O` (stereo unspecified), the inhibition was -8.52% (inactive).
The result for `CCOC(=O)c1csc(NC(=O)C2CCCN(S(=O)(=O)c3ccc(Cl)s3)C2)n1` (stereo unspecified) reads 22.3% (inactive); that for `Cc1ccc(-c2nnc(SCC(=O)Nc3ccc(Oc4ccccc4)cc3)n2Cc2ccco2)cc1`, 13.6% (inactive).
Under `Cc1ccc(C)c(N2CCN(C(=O)CCCCCn3c(=S)[nH]c4ccc(N5CCOCC5)cc4c3=O)CC2)c1` stands 44.7% (active); under `Cn1c(=O)c2c(nc(NCc3ccccc3)n2CC(N)=O)n(C)c1=O`, 4.42% (inactive); under `S=c1c2[nH]cnc2ncn1CCSc1ncnc2nc[nH]c12`, 3.01% (inactive).
Turning to `Cc1ccc(-n2c(SCC(=O)Nc3cccc4ccccc34)nnc2-c2ccccn2)cc1`, the inhibition was 14.2% (inactive).
Under `Cc1cc(C(=O)COC(=O)CNC(=O)c2ccc(F)cc2)c(C)n1Cc1ccco1` stands 22.8% (inactive).
Under `COc1ccc(S(=O)(=O)N2CCCCC2)cc1NC(=O)C1CC(=O)N(c2ccc3c(c2)OCCO3)C1` (stereo unspecified) stands 0.74% (inactive); under `Cc1c(C(C)c2ccccc2O)[nH]c2ccccc12` (stereo unspecified), 13.6% (inactive).
`C[C@@H]1ON(C)[C@H]2C[C@H]3c4[nH]c5cccc(-c6ccc7c(c6)OCO7)c5c4CCN3C[C@@H]12`: the inhibition is -15.3% (inactive).
In the case of `CN(C(=O)CN1CCN(c2cc(-c3ccc(OCc4ccccc4)cc3)ncn2)CC1)c1ccccc1`, the inhibition is 60.6% (active).
Take `CC1(C(=O)NS(=O)(=O)c2ccccc2)CCN1C(=O)Cc1ccc(-c2ccccc2)cc1` (stereo unspecified): the inhibition is -9.63% (inactive).
For the compound `C=C1C(C(C)C)N(C)C2=NC(c3ccccc3)CC(=O)N12` (stereo unspecified), the inhibition is -5.15% (inactive).
Under `COC(=O)[C@]12C[C@H](CC(=O)N3CCOCC3)C(=O)N(Cc3ccc(Cl)cc3Cl)C1=C[C@H](C(C)C)O[C@@H]2C1CC1` stands 1.35% (inactive).
The result for `Cc1ccc(CNC(=O)Nc2nnc([C@H]3C[C@H](O)[C@@H](CO)O3)s2)cc1` reads 46.9% (active); that for `COCCCNC(=O)C[C@H]1C[C@@]2(C(=O)OC)C(=C[C@H](C(C)(C)C)O[C@@H]2C)N(Cc2ccc(Cl)cc2Cl)C1=O`, 6.74% (inactive).
With `COc1cccc(CNC(=O)CNS(=O)(=O)c2ccc3nc(C)sc3c2)c1OC`, the inhibition is 14.5% (inactive).
Consider `CCc1cc2c(SCC(=O)Nc3ncc(Cl)c(C)c3Cl)ncnc2s1`, for which the inhibition is 12.8% (inactive).
The result for `COCc1ccc(C(=O)NC2CC(C)(C)Cc3c2cnn3-c2ccc(C)cc2)o1` (stereo unspecified) reads -7.12% (inactive).
Under `O=C(Nc1ccc(F)cc1)Nc1nnc([C@H]2C[C@H](O)[C@@H](CO)O2)s1` stands -2.93% (inactive).
Under `CCCS(=O)(=O)N1CCC(CCOc2ccccc2)(C(=O)OCC)CC1` stands 12% (inactive).
Turning to `O=C1C=C(c2cccc(Cl)c2O)C[C@@H](c2ccc(F)cc2)C1`, the inhibition is 4.63% (inactive).
The result for `Fc1ccc2[nH]c3c(N4CCSCC4)ncnc3c2c1` reads 45.2% (active); that for `COc1ccc(NC(=S)NCc2cccs2)c(OC)c1`, 6.7% (inactive).
Take `Cc1ccc(-c2nc(C3CCCN(S(=O)(=O)c4ccc(Br)s4)C3)no2)cc1` (stereo unspecified): the inhibition is 2.13% (inactive).
Under `CN(O)C(=S)c1ccccc1` stands 43.2% (active); under `CCn1c(=O)c(=O)[nH]c2c(=O)oc3ccc(S(=O)(=O)Nc4ccc(OC)cc4)cc3c21`, 4.47% (inactive); under `Cn1ccc(=NC=C(C#N)C#N)c2ccccc21`, -6.63% (inactive).
Under `CCn1c2ccccc2c2cc(NC(=O)CSc3nnc(-c4ccccc4)n3-c3ccc(C)cc3)ccc21` stands 22.1% (inactive); under `CCC(=O)Nc1ccc2c(c1)C(=O)N(C)[C@@H]1CC[C@@H](CC(=O)NCCc3ccccc3)O[C@H]1CO2`, 19% (inactive).
Under `C=CCN(C(=O)[C@@H](CCCC)[C@@H](O)c1ccc(Cl)cc1)c1ccccc1` stands -5.06% (inactive); under `CC(C)OCCCNc1ncnc2c1[nH]c1ccc(F)cc12`, 62.2% (active).
Consider `CC(=O)c1c(C)oc2ccc(NS(=O)(=O)c3ccccc3)cc12`, for which the inhibition was 21.9% (inactive).
In the case of `O=C(CCC(=O)N1CCN(S(=O)(=O)c2ccc(Cl)cc2)CC1)NCc1cccc(C(F)(F)F)c1`, the inhibition was 53% (active).
Take `COc1cccc(CSc2nnc(-c3cccnc3)n2Cc2ccccc2)c1`: the inhibition was 14.1% (inactive).
Under `COC(=O)[C@]12C[C@H](CC(=O)NCc3ccccc3)C(=O)N(Cc3ccccc3)C1=C[C@H](COCc1ccccc1)O[C@@H]2C` stands 7.28% (inactive); under `CCOC(=O)[C@]12CCCC=C1N(CCCOC)C(=O)[C@@H]2CC(=O)N1CCOCC1`, 13% (inactive); under `C=C(C)C#CC(Cc1ccccc1)N(CC1CC1)/C(N)=N/C(=O)OCc1ccccc1` (stereo unspecified), 5.09% (inactive).
The result for `Cc1nc(C(=O)NCc2ccccc2)sc1C1(C)CC(c2cccnc2)=NO1` (stereo unspecified) reads 37.6% (active); that for `CN(C(N)=NC(=O)/C=C/c1ccccc1)C(C#Cc1ccccc1)Cc1ccccc1` (stereo unspecified), 4.75% (inactive); that for `O=C(NCCCc1ccccc1)[C@H](Cc1ccccc1)NC1(C(=O)NCCc2c[nH]c3ccccc23)CCC1`, 7.14% (inactive).
Take `COc1ccc(CN2C(=O)N3Cc4cc(OC)ccc4C3CS2(=O)=O)cc1` (stereo unspecified): the inhibition is -0.26% (inactive).
Regarding `CN[C@H]1C[C@H]2c3cc(N4CCOCC4)ccc3CCN2C[C@H]1[C@H](C)O`, the inhibition is -0.62% (inactive).
As to `CC(=O)OC12CCCN(C1)/C(=C/c1ccncc1)C2` (stereo unspecified), the inhibition is 3.99% (inactive).
As for `FC(F)(F)c1cccc(NC(=S)OC2CCC23CCC(c2ccccc2)CC3)c1` (stereo unspecified), the inhibition is -0.26% (inactive).
As for `C[C@H](C(=O)N(C)c1ccccc1)[C@@H](O)c1ccc2ccccc2c1`, the inhibition is 10.2% (inactive).
Consider `COc1ccc2c(c1)c(=Cc1ccc(N(C)C)cc1)c1cc(-c3ccccc3)[n+](C)n12`, for which the inhibition is 76.4% (active).
Under `CCOC(=O)C1=C(CC)Nc2ccccc2N=C1N` stands -4.65% (inactive); under `COc1ccc(NS(=O)(=O)c2ccc(NC(=O)c3ccc(N(C)S(C)(=O)=O)cc3)cc2)cc1`, 60.6% (active).
As to `CN1[C@H](Cc2ccccc2)COc2cccc(N3CCSCC3)c2S1(=O)=O`, the inhibition was 5.38% (inactive).
As for `CCOC(=O)[C@]12CCCC=C1N(Cc1ccc(OC)cc1)C(=O)[C@@H]2CC(=O)N1CCOCC1`, the inhibition is 11.8% (inactive).
In the case of `CC(CCN1CCC(C(O)(c2ccccc2)c2ccccc2)CC1)Oc1ccc(Cl)cc1` (stereo unspecified), the inhibition was 3.23% (inactive).
